Only some compounds are listed: those with a hit (about 14% of all), similar ones and a draw of the others.
Pf growth 48h – Primary qHTS for delayed death inhibitors of the malarial parasite plastid, 48 hour incubation; P. falciparum luciferase growth in erythrocytes, 48 h; Potency, µM (highest dose often 28.7 µM), most hits filed as inhibitors; hit rate 5.9% among 310,000; AID 504832, 2011
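First compound was added to culture medium, then infected red cells at 0.1% parasitemia and 2% hematocrit (final). After incubation at 37 C under 5% CO2, luciferase detection reagent was dispensed and light output recorded.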
Sm TGR inh – qHTS Assay for the Inhibitors of Schistosoma Mansoni Peroxiredoxins. purified TGR, DTNB reduction, TNB absorbance 405 nm. Potency, µM (series often up to 114 µM), usual class: inhibitors. hit rate 3% among 360,000. AID 485364, 2010; also: nearly all actives have a fitted effect of over 60% in size
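TGR 20 nM + NADPH 100 uM (dispensed conc.), cpd preinc 15 min RT; start with NADPH (500 uM addition) then DTNB (15 mM addition). Kinetic TNB absorbance, 405 nm filter. Four-parameter Hill fit across titration.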
Pf growth 96h – Primary qHTS for delayed death inhibitors of the malarial parasite plastid, 96 hour incubation; P. falciparum luciferase reporter growth, 96 h; Potency, µM (doses to about 28.7 µM), actives largely listed as inhibitors; hit rate 6.9% among 320,000
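Cell-based qHTS: luciferase-tagged P. falciparum in erythrocytes (2% hematocrit, 0.05% parasitemia final) incubated with compounds for 96 hours, 37 C, 5% CO2; luciferase detection reagent then added and luminescence measured.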
Giardia FBPA inh – qHTS Assay for Inhibitors of Fructose-1,6-bisphosphate Aldolase from Giardia Lamblia; purified Giardia FBPA; Potency, µM (doses to about 59.6 µM), most hits filed as inhibitors; hit rate 0.71% among 290,000; AID 2451, 2010; also: nearly all actives have a fitted effect of over 55% in size
Target sequence (A8B2U2 whole entry, looked up): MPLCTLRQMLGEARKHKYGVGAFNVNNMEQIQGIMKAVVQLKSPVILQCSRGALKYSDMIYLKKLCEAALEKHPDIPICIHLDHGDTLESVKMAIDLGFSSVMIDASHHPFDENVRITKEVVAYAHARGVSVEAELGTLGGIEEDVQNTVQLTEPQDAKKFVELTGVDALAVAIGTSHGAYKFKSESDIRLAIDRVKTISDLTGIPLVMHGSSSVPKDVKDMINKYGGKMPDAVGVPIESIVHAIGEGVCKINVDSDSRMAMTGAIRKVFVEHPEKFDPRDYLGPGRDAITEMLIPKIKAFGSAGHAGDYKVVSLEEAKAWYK
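Giardia FBPA (40 nM reagent) was preincubated 10 min at RT with compound (up to 57.5 uM final), then substrate plus GAPDH/TPI/NAD/arsenate coupling system with diaphorase/resazurin was added; resorufin fluorescence (525/598 nm) was read after 20 min.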
HCMV antiviral – qHTS Assay for inhibitors of the human cytomegalovirus (HCMV) | HFF cells, HCMV-luciferase reporter, 72 h; active compounds read low | AID 1259415, 2018 | hit rate 4.5% among 410,000 | activity change, negative = inhibition, % at 57.5 µM; in the data active = activity change below about -60%; inconclusive = no clear call, values can overlap the other calls; inactive = above about -39%
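Steps: HFFs plated, 16 h 37C; compounds added; HCMV-luciferase added to MOI 1 PFU/cell; 72 h 37C; OneGlo reagent, 5 min room temperature; luminescence read, normalized to controls.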
Numbers stand for hits; – = inactive; ? = inconclusive; · = no result given; [ ] = remark or other dose. Unless noted, calls follow the shape of the dose curve; as a rule, active = well fitted curve in the direction sought with a large enough effect; inconclusive = small, poorly fitted or top-dose-only effect, or another doubt; inactive = no such curve, though single readings can be large; an effect the other way counts as inactive or inconclusive.

SMILES	Pf growth 48h	Sm TGR inh	Pf growth 96h	Giardia FBPA inh	HCMV antiviral
CCOc1ccccc1NC(=O)N1CCc2c(sc3c2CCCC3)C1c1ccccc1 (stereo unspecified)	·	–	·	·	–
COc1cccc(NC(=O)C2CCN(C(=O)[C@@H]3Cc4ccccc4CN3C(=O)OC(C)(C)C)CC2)c1	10.4µM	–	?	·	–
S=C(NCc1ccc(Cl)cc1Cl)NC1CCCCC1	?	–	?	–	-78
C=CCn1c(SCc2ccccc2)nc2scc(-c3ccc(C)o3)c2c1=O	–	?	–	–	–
COc1ccc(C)cc1NC(=O)CSc1ccc(-c2ccco2)nn1	–	?	?	·	?
Cc1nc(Cl)c(Cl)n1CCOc1ccccc1	8.3µM	–	?	–	–
COc1ccc(CCNC(=O)[C@H](C)N2C(=O)N3CCc4c([nH]c5ccccc45)[C@@]3(C)C2=O)cc1	?	–	?	–	–
COc1ccc(N(C)S(=O)(=O)c2cccc(C(=O)NCC(c3ccco3)N3CCCC3)c2)cc1 (stereo unspecified)	9.28µM	–	?	·	–
COc1cc2ncnc(NCc3cccs3)c2cc1OC	?	·	–	–	–
CCOc1ccc(C(CC(=O)O)NC(=O)C2c3ccccc3Oc3ccccc32)cc1 (stereo unspecified)	–	–	?	–	–
COc1ccc(CN2CCN(c3cccc(C)c3C)CC2)cc1OC	·	–	·	?	–
COC(=O)C1=CN(c2ccc(OC)cc2)C=C(C(=O)OC)C1c1cc(OC)c(OC)cc1OC	–	–	4.1µM	·	–
Cc1cc(=O)oc2cc(OCC(=O)N/N=C/c3ccccc3O)ccc12	–	–	9.28µM	–	–
CCOc1ccc2c(c1)C(C)=CC(C)(C)N2S(=O)(=O)c1ccc(NC(C)=O)cc1	6.6µM	–	–	–	?
N#C/C(=C\c1ccncc1)c1ccccn1	?	–	10µM	–	-78
O=C(Nc1cccs1)Nc1c(F)c(F)cc(F)c1F	?	–	4.7µM	–	–
CC1(C2CC2)NC(=O)N(CC(=O)Nc2ccc(Cl)c([N+](=O)[O-])c2)C1=O (stereo unspecified)	–	–	–	·	–
COc1ccccc1N1CCN(C(=O)c2[nH]c(C(F)(F)F)nc2-c2ccccc2)CC1	·	·	·	·	-63.8
CCCCCCN(C(=O)CCCCCN1C(=O)NC(c2ccc(C(C)(C)C)cc2)C(C(=O)OCc2ccccc2)=C1C)C(C(=O)NCCCC)c1ccc(OCC(=O)OC)c(C(=O)OC)c1 (stereo unspecified)	2.08µM	–	2.08µM	–	·
COc1ccc(C2=CC3=C(Br)C(=O)C(C)(OC(=O)c4cccs4)C(=O)C3=CO2)cc1 (stereo unspecified)	·	·	·	–	–
CCCn1c(=O)c2c(nc3n2CCN3Cc2ccco2)n(C)c1=O	–	–	–	–	–
COc1ccc(-n2c(Cc3cccn3C)nnc2SCC(=O)Nc2cccc(NC(C)=O)c2)cc1	–	–	–	–	–
CCOc1ccc(Oc2c(/C=N/NC(=O)COc3ccccc3OC)c(C)nn2-c2ccccc2)cc1	?	–	5.22µM	–	–
Cc1ccc2c(c1)[C@H]1[C@H](CO2)[C@H](c2ccccc2)[C@]2(C)C(=O)N(C)CC(=O)N12	·	·	·	·	–
O=C(O)CC(SCC(=O)Nc1ccc(Cl)c(S(=O)(=O)N2CCOCC2)c1)C(=O)O (stereo unspecified)	–	–	–	–	–
SMILES	Pf growth 48h	Sm TGR inh	Pf growth 96h	Giardia FBPA inh	HCMV antiviral
C/C(CC(=O)Nc1ccccn1)=N\NC(=O)c1ccccc1O	–	–	–	–	-91
COc1ccc(CC2=CC(=O)c3ccccc3C2=O)cc1	?	28.2µM	–	?	-96.6
O=C(CCCSc1nnnn1-c1ccccc1)c1ccc(F)cc1	?	–	–	–	·
COc1cc(NC(=O)CSc2ncnc3c2cnn3Cc2ccccc2)cc(OC)c1	12µM	–	·	–	–
CC(C)Oc1ccc(CNC(=O)c2ccc(CS(=O)c3cccc(Cl)c3)o2)cc1 (stereo unspecified)	·	?	·	·	–
O=S(=O)(NCC(c1cccs1)S(=O)(=O)c1ccccc1)c1ccccc1 (stereo unspecified)	·	0.316µM	·	·	–
OCC1OC(Oc2cccc3ccccc23)C(O)C(O)C1O (stereo unspecified)	–	–	–	–	–
O=C(NCCCn1ccnc1)C(=O)NCc1ccc(Cl)cc1	–	–	–	–	–
CCC(=O)N1CCN(c2ccnc3cc(Cl)ccc23)CC1	13µM	–	12µM	–	?
Cc1cnccc1CNC(=O)CC1C(=O)NCCN1CC(C)(C)C (stereo unspecified)	?	?	–	–	–

Screening results deposited in PubChem BioAssay by National Center for Advancing Translational Sciences (NCATS).
